Columns and labels:
Experiment in all cases: log2 ratio of Biotin-Ahx-Ub-VS probe labelling (fragment/DMSO); higher = less target engagement (more negative = stronger competition), active = hit call of the paper (q ≤ 0.05, log2 ratio ≤ -1)
Details in all cases: compound concentration: 200 uM; treatment time: 3 h
USP42 = molecular target: T1, USP42 (UniProt Q9H9J4)
T1 sequence (whole entry): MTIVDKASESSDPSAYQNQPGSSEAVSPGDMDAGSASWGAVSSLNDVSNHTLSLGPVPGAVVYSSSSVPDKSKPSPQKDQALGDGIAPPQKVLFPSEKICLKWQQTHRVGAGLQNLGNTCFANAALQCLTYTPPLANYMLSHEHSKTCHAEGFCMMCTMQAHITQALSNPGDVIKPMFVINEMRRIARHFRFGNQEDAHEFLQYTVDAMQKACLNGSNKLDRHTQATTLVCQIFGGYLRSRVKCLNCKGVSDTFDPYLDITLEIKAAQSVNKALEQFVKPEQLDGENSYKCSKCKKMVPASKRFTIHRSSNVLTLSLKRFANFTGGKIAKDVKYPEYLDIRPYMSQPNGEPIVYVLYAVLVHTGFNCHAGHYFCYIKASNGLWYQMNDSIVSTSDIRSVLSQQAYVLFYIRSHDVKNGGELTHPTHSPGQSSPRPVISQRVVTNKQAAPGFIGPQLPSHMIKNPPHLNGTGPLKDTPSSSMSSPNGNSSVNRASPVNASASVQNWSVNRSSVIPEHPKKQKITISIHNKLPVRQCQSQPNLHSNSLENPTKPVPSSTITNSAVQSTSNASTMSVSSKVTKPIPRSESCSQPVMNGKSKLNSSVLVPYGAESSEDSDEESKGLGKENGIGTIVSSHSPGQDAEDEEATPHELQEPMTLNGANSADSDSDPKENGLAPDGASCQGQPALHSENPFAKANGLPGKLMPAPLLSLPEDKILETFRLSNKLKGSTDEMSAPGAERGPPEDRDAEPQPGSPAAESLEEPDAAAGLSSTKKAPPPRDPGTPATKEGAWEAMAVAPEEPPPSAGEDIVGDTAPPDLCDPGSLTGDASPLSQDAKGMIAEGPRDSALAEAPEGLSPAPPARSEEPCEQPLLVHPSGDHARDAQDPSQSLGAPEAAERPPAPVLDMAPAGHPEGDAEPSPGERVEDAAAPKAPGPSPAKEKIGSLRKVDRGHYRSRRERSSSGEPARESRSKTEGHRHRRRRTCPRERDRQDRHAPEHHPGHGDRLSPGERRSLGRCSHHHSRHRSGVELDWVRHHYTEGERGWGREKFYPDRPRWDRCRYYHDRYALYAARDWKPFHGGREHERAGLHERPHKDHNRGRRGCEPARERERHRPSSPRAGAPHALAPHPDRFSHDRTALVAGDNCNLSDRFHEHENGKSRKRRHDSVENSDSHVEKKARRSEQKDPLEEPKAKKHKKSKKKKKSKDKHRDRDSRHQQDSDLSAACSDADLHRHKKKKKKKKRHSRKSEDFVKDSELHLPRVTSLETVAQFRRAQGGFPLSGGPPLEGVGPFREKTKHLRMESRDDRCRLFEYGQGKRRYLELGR
Procedure, shortened: (§1)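 HEK293T lysate, 495 µg per sample in Tris/CHAPS/IGEPAL buffer with protease inhibitors, was treated in triplicate with fragment at 200 µM or vehicle for 3 h and then with Biotin-Ahx-Ub-VS at 0.5 µM final for 1 h. Labelled DUBs were NeutrAvidin-enriched, digested with LysC and trypsin, and run by diaPASEF LC-MS/MS. Spectronaut label-free quantities were global-median-normalised, and values are average log2 fragment/vehicle ratios by unpaired t-test on proteins with ≥2 unique peptides.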

USP46 = USP46 (UniProt P62068)
Chain of USP46 (P62068 whole entry): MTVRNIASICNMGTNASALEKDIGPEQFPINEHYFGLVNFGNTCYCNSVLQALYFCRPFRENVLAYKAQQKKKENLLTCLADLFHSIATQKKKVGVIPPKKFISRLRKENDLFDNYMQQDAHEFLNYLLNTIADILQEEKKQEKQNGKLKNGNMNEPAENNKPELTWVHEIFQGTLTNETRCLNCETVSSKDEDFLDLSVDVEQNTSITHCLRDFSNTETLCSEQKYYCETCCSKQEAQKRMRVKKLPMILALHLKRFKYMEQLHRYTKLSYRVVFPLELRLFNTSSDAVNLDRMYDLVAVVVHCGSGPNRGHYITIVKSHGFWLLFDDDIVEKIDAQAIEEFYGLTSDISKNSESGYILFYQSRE
Procedure, shortened: as §1

USP47 = molecular target: T2, USP47 (UniProt Q96K76)
T2 sequence (whole entry): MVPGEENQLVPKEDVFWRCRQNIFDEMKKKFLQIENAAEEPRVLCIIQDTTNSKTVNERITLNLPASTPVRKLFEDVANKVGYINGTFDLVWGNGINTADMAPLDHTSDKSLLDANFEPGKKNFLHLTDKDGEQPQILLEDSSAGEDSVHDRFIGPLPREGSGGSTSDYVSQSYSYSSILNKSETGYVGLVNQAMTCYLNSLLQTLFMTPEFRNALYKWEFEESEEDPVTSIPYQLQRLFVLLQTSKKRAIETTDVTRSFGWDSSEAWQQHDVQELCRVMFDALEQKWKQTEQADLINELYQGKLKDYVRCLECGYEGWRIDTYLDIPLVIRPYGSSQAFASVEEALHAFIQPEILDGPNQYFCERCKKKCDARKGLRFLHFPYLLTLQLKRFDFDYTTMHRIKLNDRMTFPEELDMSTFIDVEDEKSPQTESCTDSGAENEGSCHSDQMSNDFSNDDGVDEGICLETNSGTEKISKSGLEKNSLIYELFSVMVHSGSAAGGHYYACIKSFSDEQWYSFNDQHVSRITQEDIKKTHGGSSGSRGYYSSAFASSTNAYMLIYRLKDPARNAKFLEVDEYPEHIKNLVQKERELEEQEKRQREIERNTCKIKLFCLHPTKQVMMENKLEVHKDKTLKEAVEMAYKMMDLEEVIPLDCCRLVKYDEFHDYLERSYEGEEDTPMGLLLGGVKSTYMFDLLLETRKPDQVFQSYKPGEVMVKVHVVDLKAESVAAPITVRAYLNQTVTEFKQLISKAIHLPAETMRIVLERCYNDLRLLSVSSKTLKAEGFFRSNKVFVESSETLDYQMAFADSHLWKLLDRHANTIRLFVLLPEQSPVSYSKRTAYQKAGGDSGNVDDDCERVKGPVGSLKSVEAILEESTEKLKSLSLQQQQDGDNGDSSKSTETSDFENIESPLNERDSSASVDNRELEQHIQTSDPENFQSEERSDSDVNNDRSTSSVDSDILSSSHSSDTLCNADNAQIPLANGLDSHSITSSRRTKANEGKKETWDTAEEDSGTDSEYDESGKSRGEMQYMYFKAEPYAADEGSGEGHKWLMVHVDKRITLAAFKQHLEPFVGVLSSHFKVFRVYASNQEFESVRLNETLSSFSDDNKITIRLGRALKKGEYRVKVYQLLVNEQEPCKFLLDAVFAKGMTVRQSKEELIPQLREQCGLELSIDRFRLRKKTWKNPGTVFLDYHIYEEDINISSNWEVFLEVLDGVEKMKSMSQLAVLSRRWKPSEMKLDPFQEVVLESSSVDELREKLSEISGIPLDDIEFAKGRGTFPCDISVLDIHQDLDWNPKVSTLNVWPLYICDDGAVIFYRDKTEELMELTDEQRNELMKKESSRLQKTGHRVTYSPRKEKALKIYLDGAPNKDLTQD
Procedure, shortened: as §1

USP48 = molecular target: T3, USP48 (UniProt Q86UV5)
T3 sequence (whole entry): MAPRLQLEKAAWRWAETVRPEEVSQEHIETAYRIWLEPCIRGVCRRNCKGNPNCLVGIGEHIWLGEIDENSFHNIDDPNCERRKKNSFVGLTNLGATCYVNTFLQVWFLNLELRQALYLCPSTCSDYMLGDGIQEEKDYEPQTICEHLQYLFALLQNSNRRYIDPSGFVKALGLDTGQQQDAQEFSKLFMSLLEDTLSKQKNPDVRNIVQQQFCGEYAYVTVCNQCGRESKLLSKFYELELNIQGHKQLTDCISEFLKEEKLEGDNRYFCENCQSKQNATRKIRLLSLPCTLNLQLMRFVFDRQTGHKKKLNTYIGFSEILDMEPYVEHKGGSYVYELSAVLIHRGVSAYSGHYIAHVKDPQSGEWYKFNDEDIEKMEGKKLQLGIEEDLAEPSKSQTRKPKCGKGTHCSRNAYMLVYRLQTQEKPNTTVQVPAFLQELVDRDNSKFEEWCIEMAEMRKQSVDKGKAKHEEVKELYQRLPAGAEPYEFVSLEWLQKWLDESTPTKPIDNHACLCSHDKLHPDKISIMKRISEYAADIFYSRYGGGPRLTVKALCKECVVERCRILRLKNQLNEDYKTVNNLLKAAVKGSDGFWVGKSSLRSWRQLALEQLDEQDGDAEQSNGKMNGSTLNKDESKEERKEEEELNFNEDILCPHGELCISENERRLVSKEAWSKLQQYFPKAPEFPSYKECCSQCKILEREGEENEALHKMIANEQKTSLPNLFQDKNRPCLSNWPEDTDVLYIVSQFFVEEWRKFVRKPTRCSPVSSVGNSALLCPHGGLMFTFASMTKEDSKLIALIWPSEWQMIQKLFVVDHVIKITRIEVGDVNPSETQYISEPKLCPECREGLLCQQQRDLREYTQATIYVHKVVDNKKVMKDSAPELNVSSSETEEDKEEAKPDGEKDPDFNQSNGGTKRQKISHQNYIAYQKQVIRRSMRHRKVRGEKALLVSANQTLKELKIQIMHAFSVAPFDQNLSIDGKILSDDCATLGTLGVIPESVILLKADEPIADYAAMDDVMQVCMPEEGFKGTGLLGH
Procedure, shortened: as §1

USP5 = molecular target: T4, USP5 (UniProt P45974)
T4 sequence (whole entry): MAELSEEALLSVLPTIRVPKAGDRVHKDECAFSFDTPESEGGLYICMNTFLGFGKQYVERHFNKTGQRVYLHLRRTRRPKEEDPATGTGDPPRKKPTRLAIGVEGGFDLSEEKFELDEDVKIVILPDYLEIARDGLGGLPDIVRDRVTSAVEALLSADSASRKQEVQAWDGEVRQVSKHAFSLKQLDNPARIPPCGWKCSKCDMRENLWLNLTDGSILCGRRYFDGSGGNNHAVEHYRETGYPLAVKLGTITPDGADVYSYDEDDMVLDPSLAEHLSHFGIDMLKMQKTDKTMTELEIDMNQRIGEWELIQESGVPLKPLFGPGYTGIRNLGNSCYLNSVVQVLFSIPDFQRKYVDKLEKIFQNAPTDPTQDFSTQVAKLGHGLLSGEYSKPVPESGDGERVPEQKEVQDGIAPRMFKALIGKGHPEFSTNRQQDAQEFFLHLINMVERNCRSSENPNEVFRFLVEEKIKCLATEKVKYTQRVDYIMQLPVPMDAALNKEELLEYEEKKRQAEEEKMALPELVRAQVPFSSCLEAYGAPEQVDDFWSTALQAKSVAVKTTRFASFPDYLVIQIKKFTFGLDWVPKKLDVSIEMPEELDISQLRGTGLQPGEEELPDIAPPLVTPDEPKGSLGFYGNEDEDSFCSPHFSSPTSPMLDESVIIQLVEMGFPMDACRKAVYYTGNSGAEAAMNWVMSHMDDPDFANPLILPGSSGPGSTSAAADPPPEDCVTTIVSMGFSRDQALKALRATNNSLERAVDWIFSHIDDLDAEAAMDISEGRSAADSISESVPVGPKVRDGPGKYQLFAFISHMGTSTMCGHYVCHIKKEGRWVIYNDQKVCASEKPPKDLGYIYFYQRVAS
Procedure, shortened: as §1

USP54 = USP54 (UniProt Q70EL1)
Chain of USP54 (Q70EL1 whole entry): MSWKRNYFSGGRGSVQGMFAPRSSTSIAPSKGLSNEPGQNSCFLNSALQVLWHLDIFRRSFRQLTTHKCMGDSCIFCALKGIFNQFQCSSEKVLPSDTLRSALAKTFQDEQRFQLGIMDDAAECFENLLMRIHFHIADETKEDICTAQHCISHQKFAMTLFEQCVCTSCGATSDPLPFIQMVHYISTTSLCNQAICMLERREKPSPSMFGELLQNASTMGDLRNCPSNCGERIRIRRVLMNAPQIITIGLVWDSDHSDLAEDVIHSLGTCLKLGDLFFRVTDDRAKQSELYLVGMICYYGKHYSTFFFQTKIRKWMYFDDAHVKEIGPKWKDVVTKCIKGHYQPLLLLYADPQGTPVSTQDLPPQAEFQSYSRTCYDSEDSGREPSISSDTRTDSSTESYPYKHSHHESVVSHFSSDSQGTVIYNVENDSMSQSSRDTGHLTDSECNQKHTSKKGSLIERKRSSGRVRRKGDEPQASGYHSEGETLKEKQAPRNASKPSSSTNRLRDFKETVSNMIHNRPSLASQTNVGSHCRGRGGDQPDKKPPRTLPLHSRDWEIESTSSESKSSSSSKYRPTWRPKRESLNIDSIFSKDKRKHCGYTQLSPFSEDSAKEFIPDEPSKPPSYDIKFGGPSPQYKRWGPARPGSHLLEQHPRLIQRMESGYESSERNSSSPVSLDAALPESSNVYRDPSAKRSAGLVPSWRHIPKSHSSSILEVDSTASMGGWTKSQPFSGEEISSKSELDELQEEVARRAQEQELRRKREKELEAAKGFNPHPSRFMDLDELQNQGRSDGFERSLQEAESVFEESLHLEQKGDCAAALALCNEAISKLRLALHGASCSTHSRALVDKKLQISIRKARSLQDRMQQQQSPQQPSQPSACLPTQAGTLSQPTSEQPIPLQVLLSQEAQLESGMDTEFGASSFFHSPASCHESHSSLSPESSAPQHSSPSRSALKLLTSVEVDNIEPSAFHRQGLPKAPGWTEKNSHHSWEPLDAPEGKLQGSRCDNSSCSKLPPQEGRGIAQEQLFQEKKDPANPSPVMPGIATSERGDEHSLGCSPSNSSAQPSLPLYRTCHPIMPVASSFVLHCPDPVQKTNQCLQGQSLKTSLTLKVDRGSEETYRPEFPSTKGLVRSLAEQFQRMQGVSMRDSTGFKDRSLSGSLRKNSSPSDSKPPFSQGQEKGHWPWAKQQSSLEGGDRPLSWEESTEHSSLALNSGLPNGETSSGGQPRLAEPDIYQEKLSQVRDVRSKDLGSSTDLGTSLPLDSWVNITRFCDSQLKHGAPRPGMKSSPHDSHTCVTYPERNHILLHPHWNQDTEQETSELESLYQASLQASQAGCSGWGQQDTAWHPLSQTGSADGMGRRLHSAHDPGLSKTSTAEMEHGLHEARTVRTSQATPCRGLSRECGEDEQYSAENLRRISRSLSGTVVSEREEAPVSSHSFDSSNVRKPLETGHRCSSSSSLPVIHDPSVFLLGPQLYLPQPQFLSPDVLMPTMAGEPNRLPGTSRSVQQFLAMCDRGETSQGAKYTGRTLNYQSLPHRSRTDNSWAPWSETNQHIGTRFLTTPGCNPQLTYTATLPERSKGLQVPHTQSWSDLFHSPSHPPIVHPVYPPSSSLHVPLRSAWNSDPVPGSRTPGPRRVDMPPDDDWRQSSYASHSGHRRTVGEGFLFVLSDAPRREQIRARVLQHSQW
Procedure, shortened: as §1

USP7 = USP7 (UniProt Q93009)
Procedure, shortened: as §1

USP8 = molecular target: T5, USP8 (UniProt P40818)
T5 sequence (whole entry): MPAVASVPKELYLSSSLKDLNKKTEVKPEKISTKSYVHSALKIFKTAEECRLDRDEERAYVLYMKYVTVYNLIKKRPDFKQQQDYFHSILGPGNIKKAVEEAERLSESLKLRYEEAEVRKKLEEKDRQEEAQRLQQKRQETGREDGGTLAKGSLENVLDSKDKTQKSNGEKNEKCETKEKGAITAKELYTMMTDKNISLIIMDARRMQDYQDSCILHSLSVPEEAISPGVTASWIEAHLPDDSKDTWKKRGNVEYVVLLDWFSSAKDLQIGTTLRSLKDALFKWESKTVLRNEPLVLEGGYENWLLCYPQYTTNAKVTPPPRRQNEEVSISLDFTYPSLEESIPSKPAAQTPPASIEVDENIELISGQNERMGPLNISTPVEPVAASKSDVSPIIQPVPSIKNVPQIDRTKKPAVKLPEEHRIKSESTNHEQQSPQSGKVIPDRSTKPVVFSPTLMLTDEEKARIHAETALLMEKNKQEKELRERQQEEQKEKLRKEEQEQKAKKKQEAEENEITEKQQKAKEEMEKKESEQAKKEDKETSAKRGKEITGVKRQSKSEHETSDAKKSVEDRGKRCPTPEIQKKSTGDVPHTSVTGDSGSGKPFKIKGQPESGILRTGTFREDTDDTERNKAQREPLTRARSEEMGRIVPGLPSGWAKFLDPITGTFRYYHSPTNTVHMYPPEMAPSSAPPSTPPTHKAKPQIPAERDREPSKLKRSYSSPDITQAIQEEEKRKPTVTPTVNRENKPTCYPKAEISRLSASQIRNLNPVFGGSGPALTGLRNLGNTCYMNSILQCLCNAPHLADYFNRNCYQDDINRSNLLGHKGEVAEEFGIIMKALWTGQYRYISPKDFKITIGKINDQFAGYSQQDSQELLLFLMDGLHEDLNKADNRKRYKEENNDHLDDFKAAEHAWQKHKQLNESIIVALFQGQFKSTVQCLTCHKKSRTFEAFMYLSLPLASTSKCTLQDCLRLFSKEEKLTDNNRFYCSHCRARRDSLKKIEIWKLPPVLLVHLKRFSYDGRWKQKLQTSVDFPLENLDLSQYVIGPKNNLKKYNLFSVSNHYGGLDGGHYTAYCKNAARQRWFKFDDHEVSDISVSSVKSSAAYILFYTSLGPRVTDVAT
Procedure, shortened: as §1

USP9X = USP9X (UniProt Q93008)
Chain of USP9X (Q93008 whole entry): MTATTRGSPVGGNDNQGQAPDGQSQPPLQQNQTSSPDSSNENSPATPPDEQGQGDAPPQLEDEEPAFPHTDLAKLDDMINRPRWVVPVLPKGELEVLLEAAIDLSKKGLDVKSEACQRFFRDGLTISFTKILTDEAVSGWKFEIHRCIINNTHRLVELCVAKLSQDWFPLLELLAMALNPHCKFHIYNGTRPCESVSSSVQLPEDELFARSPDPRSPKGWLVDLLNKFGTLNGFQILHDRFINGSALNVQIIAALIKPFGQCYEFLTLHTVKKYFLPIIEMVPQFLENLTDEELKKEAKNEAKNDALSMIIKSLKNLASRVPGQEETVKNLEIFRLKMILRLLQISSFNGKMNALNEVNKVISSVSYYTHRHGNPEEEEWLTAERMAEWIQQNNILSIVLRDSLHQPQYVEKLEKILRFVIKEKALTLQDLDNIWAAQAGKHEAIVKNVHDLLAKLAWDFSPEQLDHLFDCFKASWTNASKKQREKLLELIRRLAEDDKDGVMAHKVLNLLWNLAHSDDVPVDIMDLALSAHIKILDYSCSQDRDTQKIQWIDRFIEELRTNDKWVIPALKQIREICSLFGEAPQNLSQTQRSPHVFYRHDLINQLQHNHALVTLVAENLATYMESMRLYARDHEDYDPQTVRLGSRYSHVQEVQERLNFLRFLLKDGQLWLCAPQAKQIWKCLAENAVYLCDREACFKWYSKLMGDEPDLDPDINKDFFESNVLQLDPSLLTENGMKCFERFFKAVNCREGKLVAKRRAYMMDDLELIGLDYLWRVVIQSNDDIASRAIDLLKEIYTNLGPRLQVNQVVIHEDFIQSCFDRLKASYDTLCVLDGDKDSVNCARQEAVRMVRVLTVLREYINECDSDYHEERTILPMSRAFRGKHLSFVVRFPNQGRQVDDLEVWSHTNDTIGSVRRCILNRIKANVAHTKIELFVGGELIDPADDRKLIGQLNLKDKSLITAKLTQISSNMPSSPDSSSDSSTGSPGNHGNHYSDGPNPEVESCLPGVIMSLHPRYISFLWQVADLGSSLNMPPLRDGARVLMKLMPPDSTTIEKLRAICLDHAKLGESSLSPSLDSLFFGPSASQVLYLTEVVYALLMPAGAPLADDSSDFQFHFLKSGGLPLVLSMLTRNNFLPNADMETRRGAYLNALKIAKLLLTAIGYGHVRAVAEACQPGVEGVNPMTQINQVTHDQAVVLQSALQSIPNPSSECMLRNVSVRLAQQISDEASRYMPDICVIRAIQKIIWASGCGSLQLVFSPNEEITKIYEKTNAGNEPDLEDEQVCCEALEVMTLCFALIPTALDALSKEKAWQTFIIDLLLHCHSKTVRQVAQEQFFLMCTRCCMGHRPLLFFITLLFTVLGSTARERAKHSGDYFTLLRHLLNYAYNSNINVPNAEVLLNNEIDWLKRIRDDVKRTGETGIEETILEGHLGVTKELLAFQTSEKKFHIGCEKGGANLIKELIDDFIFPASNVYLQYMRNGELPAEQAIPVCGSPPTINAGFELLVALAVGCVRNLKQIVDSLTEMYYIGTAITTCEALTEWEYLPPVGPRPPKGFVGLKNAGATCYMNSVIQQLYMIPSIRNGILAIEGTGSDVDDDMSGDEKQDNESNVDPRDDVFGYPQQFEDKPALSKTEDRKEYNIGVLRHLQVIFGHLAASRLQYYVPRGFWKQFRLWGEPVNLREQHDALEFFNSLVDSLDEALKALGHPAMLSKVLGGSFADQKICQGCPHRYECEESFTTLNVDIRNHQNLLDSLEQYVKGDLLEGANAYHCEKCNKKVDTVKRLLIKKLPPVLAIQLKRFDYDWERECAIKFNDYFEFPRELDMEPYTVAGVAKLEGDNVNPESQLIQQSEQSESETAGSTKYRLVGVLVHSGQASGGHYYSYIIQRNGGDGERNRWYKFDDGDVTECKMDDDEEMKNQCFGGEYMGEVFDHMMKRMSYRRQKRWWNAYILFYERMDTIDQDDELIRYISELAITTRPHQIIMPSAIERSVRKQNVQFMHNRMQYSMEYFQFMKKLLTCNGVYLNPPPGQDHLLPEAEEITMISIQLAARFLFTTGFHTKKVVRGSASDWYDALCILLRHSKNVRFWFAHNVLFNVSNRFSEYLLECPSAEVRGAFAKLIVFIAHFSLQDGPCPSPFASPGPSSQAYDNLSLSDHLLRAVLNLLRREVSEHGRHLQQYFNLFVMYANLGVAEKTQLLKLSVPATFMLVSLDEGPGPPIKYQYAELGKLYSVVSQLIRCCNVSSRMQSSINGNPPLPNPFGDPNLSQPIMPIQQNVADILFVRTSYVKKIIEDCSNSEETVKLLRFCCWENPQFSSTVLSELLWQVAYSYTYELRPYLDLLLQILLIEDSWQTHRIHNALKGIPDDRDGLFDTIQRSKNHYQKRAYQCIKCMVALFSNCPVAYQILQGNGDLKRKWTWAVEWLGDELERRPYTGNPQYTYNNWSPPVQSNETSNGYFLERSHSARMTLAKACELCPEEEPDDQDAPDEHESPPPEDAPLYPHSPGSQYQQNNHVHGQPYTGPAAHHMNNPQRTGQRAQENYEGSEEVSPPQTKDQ
Procedure, shortened: as §1

UniProt O00487 = molecular target: UniProt O00487
Chain of UniProt O00487 (O00487 whole entry): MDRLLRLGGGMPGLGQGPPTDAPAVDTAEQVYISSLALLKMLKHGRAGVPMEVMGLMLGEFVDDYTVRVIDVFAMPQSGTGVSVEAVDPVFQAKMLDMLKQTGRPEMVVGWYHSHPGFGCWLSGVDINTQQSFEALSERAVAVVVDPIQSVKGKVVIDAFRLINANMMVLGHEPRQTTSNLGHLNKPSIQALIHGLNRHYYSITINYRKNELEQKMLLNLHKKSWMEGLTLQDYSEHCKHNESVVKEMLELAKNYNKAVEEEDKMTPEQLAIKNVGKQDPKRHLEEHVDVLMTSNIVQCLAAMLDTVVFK
Procedure, shortened: as §1

Measured: log2 ratio of Biotin-Ahx-Ub-VS probe labelling

CC(NC(=O)CCl)c1noc(Cc2ccccc2)n1 (stereo not given)
inactive: USP42 0.115 | USP46 -0.0371 | USP47 0.0165 | USP48 -0.394 | USP5 -0.388 | USP54 0.507 | USP7 -0.475 | USP8 -0.579 | USP9X -0.262 | UniProt O00487 -0.231

O=C(CCl)N1CCC[C@@H]1c1ccon1
inactive: USP42 0.00575 | USP46 -0.0791 | USP47 -0.264 | USP48 -0.779 | USP5 -0.0234 | USP54 0.591 | USP7 -0.78 | USP8 -0.331 | USP9X -0.32 | UniProt O00487 -0.227

Source: the supplement of paper PMC11732987, “Enantioselective OTUD7B fragment discovery through chemoproteomics screening and high-throughput optimisation” (Communications Chemistry, 2025)
